The source of these data is the supplement of paper PMC9177965.

Values joined by “and” are separate entries in the source; they are usually repeats but may differ in a detail not shown here. Identical values can stand only once.

This test has as its system HT29 RNF43 G659fs (RNF43 659mut, CRISPR-edited). Nature of the test: cell viability activity relative to DMSO (negative = inhibition); higher = more viable cells (less growth inhibition). To be noted: 5 µM; 96 h. The protocol:
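Broad Repurposing Library primary screen at a single dose of 5 uM. HT29 sg-Ctrl and HT29 RNF43 G659fs CRISPR-edited isogenic cells were seeded at 2500 cells/well in 384-well plates in duplicate and treated for 96 h. Viability was read by CellTiter-Glo and reported as % activity relative to DMSO, with MG132 as the positive control (negative = growth inhibition).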
On to `O=C1C=C2C=C[C@@H]3C[C@@]2(O1)[C@H]1CCCCN31`, for which the cell viability activity was -29.8%.

For `CN(C)C(=S)SSC(=S)N(C)C`, the cell viability activity is -72.8%.

As to `CC[C@@]1(O)C(=O)OCc2c1cc1n(c2=O)Cc2cc3ccccc3nc2-1`, the cell viability activity is -94%.

Take `NC(=O)c1cn([C@@H]2O[C@H](CO)[C@@H](O)[C@H]2O)c2ncnc(N)c12`: the cell viability activity is -95.1%.

Regarding `N#CC(C#N)=NNc1cccc(Cl)c1`, the cell viability activity is -83.3%.

Consider `O=[N+]([O-])C=Cc1ccc2c(c1)OCO2`, for which the cell viability activity was -25.8%.

`Clc1cccc(SC2CCNCC2)n1`: the cell viability activity was -56.2%.

As to `C/C=C(\C)C(=O)N[C@@H](c1ccccc1)[C@@H](O)C(=O)O[C@H]1C[C@@]2(O)[C@@H](OC(=O)c3ccccc3)[C@@H]3[C@]4(OC(C)=O)CO[C@@H]4C[C@H](O)[C@@]3(C)C(=O)[C@H](OC(C)=O)C(=C1C)C2(C)C`, the cell viability activity was -68.1%.

`C[C@@H]1O[C@@H](O[C@H]2C[C@@H](O)[C@]3(CO)[C@H]4[C@H](O)C[C@]5(C)[C@@H](C6=CC(=O)OC6)CC[C@]5(O)[C@@H]4CC[C@]3(O)C2)[C@H](O)[C@H](O)[C@H]1O`: the cell viability activity is -90.4% and -90%.

For `CCN(CC)CCO[C@H]1CC[C@@]2(C)C(=CC[C@@H]3[C@@H]2CC[C@]2(C)C(=O)CC[C@@H]32)C1`, the cell viability activity is -67.5%.

On to `CC(=O)O[C@@]12CO[C@@H]1C[C@H](O)[C@@]1(C)C(=O)[C@H](O)C3=C(C)[C@@H](O)C[C@@](O)([C@@H](OC(=O)c4ccccc4)[C@H]21)C3(C)C`, for which the cell viability activity is -37.1%.

For the compound `C=C(C)[C@H]1Cc2c(ccc3c2O[C@@H]2COc4cc(OC)c(OC)cc4[C@@H]2C3=O)O1`, the cell viability activity was -61.5%.

As to `CC(C)(C)c1cc(C=C(C#N)C#N)cc(C(C)(C)C)c1O`, the cell viability activity is -79.1%.

Regarding `CC[C@@H]1/C=C/C=C/C[C@H](C)[C@H](O)[C@](C)(O)C(=O)[C@H](C)[C@@H](O)[C@H](C)C(=O)[C@H](C)[C@@H](O)[C@H](C)/C=C/C(=O)O[C@H]2[C@@H](C)[C@@H](CC1)O[C@@]1(CC[C@@H](C)[C@@H](C[C@H](C)O)O1)[C@@H]2C`, the cell viability activity was -38.4%.

As to `C[C@]12O[C@H](C[C@]1(O)CO)n1c3ccccc3c3c4c(c5c6ccccc6n2c5c31)CNC4=O`, the cell viability activity is -88.5%.

In the case of `COc1cc2c(c(OC)c1OC)-c1ccc(OC)c(=O)cc1[C@@H](NC(C)=O)CC2`, the cell viability activity was -55.9% and -56.4%.

Turning to `CC1CC(C)C(=O)C(C(O)CC2CC(=O)NC(=O)C2)C1` (stereo not given), the cell viability activity was -82.5%.

As for `COc1ccc(CCN2CCC(Nc3nc4ccccc4n3Cc3ccc(F)cc3)CC2)cc1`, the cell viability activity was -23.2%.

Regarding `COc1cccc2c1C(=O)c1c(O)c3c(c(O)c1C2=O)C[C@@](O)(C(=O)CO)C[C@@H]3O[C@H]1C[C@H](N2CCO[C@H](OC)C2)[C@H](O)[C@H](C)O1`, the cell viability activity was -96.6%.

Take `Oc1cc(Cl)ccc1Oc1ccc(Cl)cc1Cl`: the cell viability activity was -89.3%.

Take `CC(C)[C@]12O[C@H]1[C@@H]1O[C@]13[C@]1(O[C@H]1C[C@H]1C4=C(CC[C@@]13C)C(=O)OC4)[C@@H]2O`: the cell viability activity was -90.2% and -88.7%.

`O=Cc1cn(Cc2ccc(Cl)cc2)c2ccccc12`: the cell viability activity is -38.7%.

Regarding `C=C1[C@@H](C)[C@H]2[C@H](Cc3ccccc3)NC(=O)[C@]23OC(=O)/C=C/[C@H](O)CCC[C@@H](C)C/C=C/[C@H]3[C@@H]1O`, the cell viability activity was -28.2%.

`C/C(=C\c1csc(C)n1)[C@@H]1C[C@@H]2O[C@]2(C)CCC[C@H](C)[C@H](O)[C@@H](C)C(=O)C(C)(C)[C@@H](O)CC(=O)O1`: the cell viability activity was -51.7%.

In the case of `c1ccc2c(c1)[I+]c1ccccc1-2`, the cell viability activity is -61.9%.

For the compound `Oc1cccc2cccnc12`, the cell viability activity was -48.9%.

For the compound `Cn1c(COP(=O)(NCCBr)NCCBr)cnc1[N+](=O)[O-]`, the cell viability activity is -53.2%.

For `C/C1=C/C[C@@H](/C(C)=C/c2csc(C)n2)OC(=O)C[C@H](O)C(C)(C)C(=O)[C@H](C)[C@@H](O)[C@@H](C)CCC1`, the cell viability activity was -63.7%.

Regarding `COC(=O)C[C@](O)(CCC(C)(C)O)C(=O)O[C@@H]1C(OC)=C[C@]23CCCN2CCc2cc4c(cc2[C@H]13)OCO4`, the cell viability activity was -89.5%.

In the case of `Cc1sc2c(c1C)C(c1ccc(Cl)cc1)=N[C@@H](CC(=O)OC(C)(C)C)c1nnc(C)n1-2`, the cell viability activity was -60.2%.

In the case of `C[C@@H]1CC[C@@]2(OC1)O[C@H]1C[C@H]3[C@@H]4CC=C5C[C@@H](O[C@@H]6O[C@H](CO)[C@@H](O[C@@H]7O[C@@H](C)[C@H](O)[C@@H](O)[C@H]7O)[C@H](O)[C@H]6O[C@@H]6O[C@@H](C)[C@H](O)[C@@H](O)[C@H]6O)CC[C@]5(C)[C@H]4CC[C@]3(C)[C@H]1[C@@H]2C`, the cell viability activity was -25.8%.

As for `C[C@@H]1O[C@@H](O[C@@H]2C=C3CC[C@@H]4[C@H](CC[C@]5(C)[C@@H](c6ccc(=O)oc6)CC[C@]45O)[C@@]3(C)CC2)[C@H](O)[C@H](O)[C@H]1O`, the cell viability activity is -81.8%.

As to `C[C@@]1(CO)[C@H](O)CC[C@@]2(C)[C@H]1CC[C@H]1C[C@@H]3C[C@@]12CC[C@]3(O)CO`, the cell viability activity is -31.8%.

`CN1CCN(c2cccc3[nH]c(=O)oc23)CC1`: the cell viability activity was -64.6%.

With `C[C@]12CC[C@H]3[C@@H](CC[C@]4(O)C[C@@H](O)CC[C@]34C=O)[C@@]1(O)CC[C@@H]2C1=CC(=O)OC1`, the cell viability activity was -81.8%.

For the compound `CCCCCCCCCCCCCCCC[n+]1ccccc1`, the cell viability activity is -92.7%.

As to `COc1ccc(C[C@H]2NC[C@H](O)[C@H]2OC(C)=O)cc1`, the cell viability activity is -91.2%.

Consider `C[C@]12CC[C@H](O)C[C@H]1CC[C@@H]1[C@@H]2CC[C@]2(C)[C@@H](C3=CC(=O)OC3)CC[C@]12O`, for which the cell viability activity was -87.2%.

Regarding `CC[C@@H](C(=O)[C@@H](C)[C@@H](O)[C@H](C)[C@@H]1O[C@@H]([C@@H](CC)C(=O)O)CC[C@@H]1C)[C@H]1O[C@]2(C=C[C@@H](O)[C@]3(CC[C@@](C)([C@H]4CC[C@](O)(CC)[C@H](C)O4)O3)O2)[C@H](C)C[C@@H]1C`, the cell viability activity was -79.3%.

Take `O=C(C[C@H]1NCCC[C@@H]1O)Cn1cnc2cc(Br)c(Cl)cc2c1=O`: the cell viability activity was -91.6%.
